Activity calls are given as the source filed them. Unless noted, the rule behind the calls is not given here.
Tests used:
[1] = system: Wnt5a (protein binding on small-molecule microarray); assay: small molecules binding Wnt5a protein – biophysical, small-molecule microarray, 635/667 nm fluorescence, primary screen (AID 1142); details: 635 nm fluorescence, higher = more signal;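 note: fluorescence read at 667 nm with signal to noise per printed feature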
[2] = ATP-based viability of Huh7 replicon cells – cell-based, CellTiter-Glo luminescence, basal, 48 h, cytotoxicity control for HCV replication inhibitor project, primary screen (AID 1143); details: higher = more signal, called active from +8 up or from −8 down;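 note: Huh7 hepatoma cells carrying a hepatitis C replication reporter with no stimulus; test concentration not given here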
[3] = Pseudomonas biofilm growth suppression – PAO1 strain, BacTiter-Glo luminescence, LB-PBS, primary screen (AID 1144); details: P. aeruginosa PAO1 biofilm, 12 h, higher = more signal
[4] = basal CRE-LacZ reporter activity in PC12 – cell-based, unstimulated, primary screen (AID 1145); details: no forskolin, luminescence, 4.5 h, higher = more signal, called active from +8 up or from −8 down
[5] = forskolin-driven CRE-LacZ activity in PC12 – cell-based, CRE-LacZ reporter, forskolin-stimulated, primary screen (AID 1146); details: luminescence, 4.5 h, higher = more signal, called active from +8 up or from −8 down;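 note: PC12 cells with 6xCRE LacZ reporter stimulated by forskolin 10 µM; beta-galactosidase reporter signal reflecting CREB driven transcription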
[6] = target: Streptavidin (Streptomyces avidinii) (UniProt P22629); assay: compounds binding control protein streptavidin – biophysical, small-molecule microarray, 635/667 nm fluorescence, artefact control for SMM compound annotation, primary screen (AID 1147); details: higher = more signal;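 note: signal reflects streptavidin binding to arrayed compounds as a control protein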
Sequence of Streptavidin (Streptomyces avidinii) (P22629 whole entry, looked up): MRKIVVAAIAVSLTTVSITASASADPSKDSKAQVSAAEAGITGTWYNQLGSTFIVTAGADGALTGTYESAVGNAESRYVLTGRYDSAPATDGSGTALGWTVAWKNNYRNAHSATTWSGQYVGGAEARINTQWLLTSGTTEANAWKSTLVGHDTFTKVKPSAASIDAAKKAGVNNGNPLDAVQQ

[7] = probe aInhba binding on compound microarray – biochemical, small-molecule microarray, 635/667 nm fluorescence, primary screen (AID 1148); details: higher = more signal;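 note: score merges 667nm spot fluorescence with signal-to-noise for antibody binding to printed compounds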
Torsin-1A (Homo sapiens) [8] = target: Torsin-1A (Homo sapiens) (UniProt O14656); assay: TOR1A wild-type binding on microarray – cell lysate, small-molecule microarray, lysate, 635/667 nm, primary screen (AID 1149); details: COS7 hTOR1A-WT lysate, 635 nm fluorescence, higher = more signal
Sequence of Torsin-1A (Homo sapiens) (O14656 whole entry, looked up): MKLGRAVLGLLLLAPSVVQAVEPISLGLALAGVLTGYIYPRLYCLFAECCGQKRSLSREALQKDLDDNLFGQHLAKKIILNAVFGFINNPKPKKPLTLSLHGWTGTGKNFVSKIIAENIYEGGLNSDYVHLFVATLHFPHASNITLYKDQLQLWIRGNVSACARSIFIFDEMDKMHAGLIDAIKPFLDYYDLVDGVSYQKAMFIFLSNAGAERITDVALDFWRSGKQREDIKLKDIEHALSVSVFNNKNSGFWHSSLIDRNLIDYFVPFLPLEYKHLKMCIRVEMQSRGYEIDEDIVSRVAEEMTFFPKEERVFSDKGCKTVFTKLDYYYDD

Torsin-1A (Homo sapiens) [9] = target: Torsin-1A (Homo sapiens) (UniProt O14656); assay: torsin A mutant lysate binding on microarrays – cell lysate, small-molecule microarray, COS7 lysate, 635/667 nm fluorescence, primary screen (AID 1150); details: COS7 hTOR1A mutant lysate, 635 nm fluorescence, higher = more signal;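 note: score pools 667 nm emission and signal to noise measuring lysate protein binding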
[10] = system: Sonic hedgehog protein (Shh); assay: Sonic hedgehog microarray binding compounds – biochemical, small-molecule microarray, 635/667 nm fluorescence, primary screen (AID 1151); details: 635 nm fluorescence, higher = more signal;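 note: Shh protein binding to compounds spotted on small-molecule microarray slides; score combines spot fluorescence intensity with signal-to-noise across triplicate slides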
[11] = optical density shifts of acrAB sulA E. coli – strain DRC41, OD650, 48 h, E. coli filamentation inducer project, primary screen (AID 1152); details: higher = more signal, called active from +8 up or from −8 down;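 note: E. coli MC1000 strain DRC41 lacking acrAB efflux pump and sulA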
[12] = probe aLefty1 binding on compound microarray – biochemical, small-molecule microarray, 635/667 nm fluorescence, primary screen (AID 1153); details: higher = more signal;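 note: score merges spot fluorescence with signal-to-noise ratio from the scanned slide images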
[13] = plasmodial surface anion channel blockers, osmotic lysis – cell-based, P. falciparum Indochina, OD700, 1 h, primary screen (AID 1154); details: P. falciparum Indochina infected RBC osmotic lysis, higher = more signal, called active from +8 up or from −8 down
[14] = plasmodial surface anion channel blockers, osmotic lysis – cell-based, P. falciparum Indochina, OD700, 2 h, primary screen (AID 1155);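 note: lysis reports solute entry through the parasite surface anion channel PSAC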; details: P. falciparum Indochina infected erythrocytes, higher = more signal, called active from +8 up or from −8 down
[15] = changes in parasitized red cell lysis, either direction – P. falciparum Indochina, OD700, 3 h, PSAC antagonist project, primary screen (AID 1156); details: P. falciparum-infected erythrocytes, osmotic lysis, higher = more signal, called active from +8 up or from −8 down
[16] = plasmodial surface anion channel blockers, osmotic lysis – cell-based, P. falciparum Indochina, OD700, 18 h, primary screen (AID 1157); details: P. falciparum Indochina infected erythrocytes, osmotic lysis OD700, 18 h; higher = more signal, called active from +8 up or from −8 down
[17] = S6 kinase pathway phospho-S6 level changes – cell-based, A549, cytoblot, luminescence, serum-stimulated, primary screen (AID 1158); details: 5 h, higher = more signal;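 note: serum-stimulated A549 lung adenocarcinoma cells; signal is phosphorylated S6 detected by cytoblot immunostaining with HRP secondary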
[18] = target: NADPH oxidase 2 (Homo sapiens) (UniProt P04839); assay: compounds shifting NOX2 Amplex Red fluorescence – cell-based, HEK293-NOX2, PMA-stimulated, NOX inhibitor project, primary screen (AID 1159); details: 45 min, higher = more signal, called active from +8 up or from −8 down; note: test concentration not given here
Sequence of NADPH oxidase 2 (Homo sapiens) (P04839 whole entry, looked up): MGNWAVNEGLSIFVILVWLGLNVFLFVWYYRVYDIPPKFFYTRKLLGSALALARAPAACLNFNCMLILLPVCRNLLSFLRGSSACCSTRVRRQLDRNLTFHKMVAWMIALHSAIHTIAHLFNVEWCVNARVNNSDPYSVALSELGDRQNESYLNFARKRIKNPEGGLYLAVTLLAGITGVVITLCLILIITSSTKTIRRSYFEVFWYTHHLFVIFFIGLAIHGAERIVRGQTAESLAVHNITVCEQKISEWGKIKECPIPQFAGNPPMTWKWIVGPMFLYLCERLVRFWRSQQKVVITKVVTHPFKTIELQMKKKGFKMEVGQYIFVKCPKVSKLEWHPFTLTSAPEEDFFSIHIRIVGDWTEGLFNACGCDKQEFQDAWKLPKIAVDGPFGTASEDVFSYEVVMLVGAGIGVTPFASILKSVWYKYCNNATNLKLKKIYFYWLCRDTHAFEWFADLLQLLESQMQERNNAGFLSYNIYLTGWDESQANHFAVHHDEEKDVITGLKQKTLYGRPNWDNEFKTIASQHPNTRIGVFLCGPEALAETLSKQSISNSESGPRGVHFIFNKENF

[19] = target: NADPH oxidase 4 (Homo sapiens) (UniProt Q9NPH5); assay: compounds shifting NOX4 Amplex Red fluorescence – cell-based, HEK293-NOX4, tetracycline-induced, NOX inhibitor project, primary screen (AID 1160); details: HEK293-NOX4, Amplex Red H2O2 fluorescence, 45 min; higher = more signal, called active from +8 up or from −8 down
Sequence of NADPH oxidase 4 (Homo sapiens) (Q9NPH5 whole entry, looked up): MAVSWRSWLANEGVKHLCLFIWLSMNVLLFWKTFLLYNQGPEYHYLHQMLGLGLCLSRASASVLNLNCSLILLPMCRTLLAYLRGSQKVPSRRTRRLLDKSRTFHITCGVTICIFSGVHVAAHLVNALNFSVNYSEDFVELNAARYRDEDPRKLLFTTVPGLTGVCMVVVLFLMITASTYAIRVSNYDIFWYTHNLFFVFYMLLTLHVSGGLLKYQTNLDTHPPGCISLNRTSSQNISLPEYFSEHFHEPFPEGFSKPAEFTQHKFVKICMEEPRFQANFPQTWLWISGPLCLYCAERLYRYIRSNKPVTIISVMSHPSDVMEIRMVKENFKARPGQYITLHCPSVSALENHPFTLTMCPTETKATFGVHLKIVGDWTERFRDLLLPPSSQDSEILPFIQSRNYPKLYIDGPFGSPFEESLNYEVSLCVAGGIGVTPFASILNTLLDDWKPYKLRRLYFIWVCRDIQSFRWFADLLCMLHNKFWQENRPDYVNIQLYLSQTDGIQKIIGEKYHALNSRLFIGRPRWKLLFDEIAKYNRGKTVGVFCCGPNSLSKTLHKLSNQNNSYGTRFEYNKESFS

[20] = target: NADPH oxidase 5 (Homo sapiens) (UniProt Q96PH1); assay: compounds shifting NOX5 Amplex Red fluorescence – cell-based, HEK293-NOX5, NOX inhibitor project, primary screen (AID 1161); details: HEK293-NOX5, ionomycin, 45 min, higher = more signal
Sequence of NADPH oxidase 5 (Homo sapiens) (Q96PH1 whole entry, looked up): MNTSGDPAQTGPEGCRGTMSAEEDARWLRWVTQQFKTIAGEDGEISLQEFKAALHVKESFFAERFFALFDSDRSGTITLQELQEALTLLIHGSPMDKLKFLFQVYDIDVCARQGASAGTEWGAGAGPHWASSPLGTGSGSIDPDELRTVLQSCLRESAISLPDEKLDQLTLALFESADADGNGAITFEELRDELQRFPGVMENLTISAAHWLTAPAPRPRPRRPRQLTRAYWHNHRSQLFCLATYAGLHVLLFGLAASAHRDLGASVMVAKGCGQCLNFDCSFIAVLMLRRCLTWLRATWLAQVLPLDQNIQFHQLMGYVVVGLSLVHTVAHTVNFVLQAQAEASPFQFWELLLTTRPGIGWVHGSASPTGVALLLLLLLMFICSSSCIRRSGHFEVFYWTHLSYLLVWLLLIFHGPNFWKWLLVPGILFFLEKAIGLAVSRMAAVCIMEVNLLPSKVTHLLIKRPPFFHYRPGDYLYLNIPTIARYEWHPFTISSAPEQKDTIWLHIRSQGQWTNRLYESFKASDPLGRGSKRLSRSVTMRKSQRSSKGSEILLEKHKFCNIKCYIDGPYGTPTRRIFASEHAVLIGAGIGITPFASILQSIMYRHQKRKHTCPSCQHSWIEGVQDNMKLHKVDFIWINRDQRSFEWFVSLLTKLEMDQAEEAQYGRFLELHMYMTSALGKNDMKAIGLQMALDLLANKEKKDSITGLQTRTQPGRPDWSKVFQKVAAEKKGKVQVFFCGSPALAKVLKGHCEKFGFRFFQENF

Compound | composite z-score [1] | z-score [2] | z-score [3] | z-score [4] | z-score [5] | composite z-score [6] | composite z-score [7] | composite z-score (Torsin-1A (Homo sapiens) [8]) | composite z-score (Torsin-1A (Homo sapiens) [9]) | composite z-score [10] | z-score [11] | composite z-score [12] | z-score [13] | z-score [14] | z-score [15] | z-score [16] | z-score [17] | z-score [18] | z-score [19] | z-score [20]
C=C(C)C1C(=C)CN([C@H](CO)c2ccccc2)C1=O (stereo not given in full) | -0.231 | -0.677 (inactive) | -0.65 (inactive) | -0.141 (inactive) | 0.176 (inactive) | -1.12 | -0.103 | -1.46 | -0.821 | 1.28 | -1.08 (inactive) | -0.285 | 0.391 (inactive) | 0.497 (inactive) | 0.711 (inactive) | -0.0396 (inactive) | -0.272 | 1.98 (inactive) | 0.998 (inactive) | -0.846
Cc1ccc(S[C@]2(C(=O)NCCN3CCOCC3)CC(=O)N(Cc3ccccc3Cl)[C@@H]2c2ccc(CO)cc2)cc1 | -0.0036 | -2.93 (inactive) | -1.98 (inactive) | 0.441 (inactive) | 1.1 (inactive) | -0.625 | -0.255 | -2.16 | 0.269 | -0.143 | 0.59 (inactive) | 0.0402 | 2.62 (inactive) | 0.43 (inactive) | 1.94 (inactive) | 0.524 (inactive) | 0.413 | -2.29 (inactive) | -1.85 (inactive) | -2.89
CCCCN1CC=CC23O[C@@H]4C=CCOC(=O)[C@@H]4[C@H]2C(=O)N(CCCCCO)[C@@H]3C1=O (stereo not given in full) | -0.103 | 0.445 (inactive) | -1.08 (inactive) | -0.761 (inactive) | -0.645 (inactive) | -1.32 | -0.0531 | -0.915 | 1.23 | 1.07 | 0.504 (inactive) | 0.749 | 1.25 (inactive) | 0.882 (inactive) | 1.22 (inactive) | 0.529 (inactive) | 0.0401 | 0.872 (inactive) | 0.381 (inactive) | 1.37
CN(C)CCCNC(=O)[C@@]1(C)c2ccccc2C(=O)N(Cc2cc(F)cc(C(F)(F)F)c2)[C@H]1c1ccc(CO)cc1 | -0.569 | -1.69 (inactive) | 1.25 (inactive) | -0.0888 (inactive) | 0.506 (inactive) | -0.432 | -0.179 | -1.2 | 0.301 | -0.335 | -0.0995 (inactive) | 0.0391 | 2.41 (inactive) | 0.159 (inactive) | 1.32 (inactive) | -0.0617 (inactive) | -0.0103 | -0.655 (inactive) | 0.835 (inactive) | 0.463
COc1ccc(NN2C(C(O)c3ccc([N+](=O)[O-])cc3)C=CC3C(=O)N(C4CCCCC4)C(=O)C32)cc1 (stereo not given) | -0.0777 | -0.416 (inactive) | -1.05 (inactive) | -0.667 (inactive) | -0.441 (inactive) | 1.99 | 0.199 | -0.233 | 0.382 | -0.49 | -0.256 (inactive) | 0.3 | 7.78 (inactive) | 1.11 (inactive) | -0.187 (inactive) | 0.708 (inactive) | -0.126 | -1.03 (inactive) | -2.3 (inactive) | -0.48
COc1ccc([C@H]2OC[C@@H]3CC4(CC=CC4)C(=O)N32)cc1 | 0.0071 | 0.377 (inactive) | 0.25 (inactive) | 0.236 (inactive) | 0.249 (inactive) | 0.193 | -0.159 | -0.477 | -0.436 | 1.92 | -0.56 (inactive) | 0.0406 | 0.486 (inactive) | 0.477 (inactive) | -0.51 (inactive) | 0.136 (inactive) | -0.516 | 0.777 (inactive) | 0.674 (inactive) | 0.291
COC(=O)C=C(CC(O)c1cccc(Cl)c1)OC (stereo not given) | 0.321 | -2.41 (inactive) | -0.179 (inactive) | -0.116 (inactive) | -0.809 (inactive) | 0.307 | 1.09 | 0.208 | 1.11 | -0.425 | 0.502 (inactive) | 1.6 | 19.4 (active) | 2.27 (inactive) | -0.188 (inactive) | -0.936 (inactive) | 0.794 | 0.0865 (inactive) | -0.0239 (inactive) | 0.219
CN1C(=O)C2C=CC(C(O)C3=C[C@H]4C[C@@H](C3)C4(C)C)N(Nc3ccccc3)C2C1=O (stereo not given in full) | 0.0737 | 0.435 (inactive) | -0.79 (inactive) | 0.812 (inactive) | 0.767 (inactive) | 0.186 | -0.0313 | -0.189 | 0.276 | 0.447 | -0.318 (inactive) | 0.202 | 0.451 (inactive) | 0.69 (inactive) | -0.0209 (inactive) | 0.852 (inactive) | -0.776 | -0.945 (inactive) | -3.91 (inactive) | -2.99
O=C1OCC=C[C@H]2OC34C=CCN(CCN5CCOCC5)C(=O)[C@H]3N(CCCO)C(=O)[C@@H]4[C@@H]12 (stereo not given in full) | -0.418 | -2.3 (inactive) | -0.0222 (inactive) | 0.329 (inactive) | 1.5 (inactive) | 0.212 | -0.128 | 0.267 | 0.156 | 1 | 0.109 (inactive) | -0.147 | 0.64 (inactive) | -0.385 (inactive) | 1.27 (inactive) | -1.19 (inactive) | 1.08 | 0.812 (inactive) | -1.16 (inactive) | 0.375

From PubChem BioAssay
